PubChem BioAssay (NCATS)
Results filed as inconclusive are left out. The source made the active and inactive calls. Calls come from the whole dose curve; as a rule, active = well fitted curve in the direction sought with a large enough effect; inconclusive = small, poorly fitted or top-dose-only effect, or another doubt; inactive = no such curve, though single readings can be large; an effect the other way counts as inactive or inconclusive.

Assays:
OV90 = experiment: Primary qHTS to identify gynecologic anti-cancer compounds using libraries of approved drugs and bioactive compounds (AID 1345084); conditions: Gynecologic cancer cell panel viability, ATPlite luminescence, 48 h; series mostly up to 57.5 µM; note: nearly all actives have a fitted effect of over 55% in size
Outline: (§1)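 Cytotoxicity screen measuring ATP content by luciferase luminescence. Each compound is applied at five concentrations for 48 h at 37 C with 5% CO2.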

PA-1 = experiment: as above; conditions: Gynecologic cancer cell panel viability, ATPlite luminescence, 48 h; series mostly up to 57.5 µM
Outline: as §1

Tov-21-G = experiment: as above; conditions: Gynecologic cancer cell panel viability, ATPlite luminescence, 48 h; series mostly up to 57.5 µM
Outline: as §1

SKOV3 = experiment: as above; conditions: Gynecologic cancer cell panel viability, ATPlite luminescence, 48 h; series mostly up to 57.5 µM
Outline: as §1

Tov112D = experiment: as above; conditions: Gynecologic cancer cell panel viability, ATPlite luminescence, 48 h; series mostly up to 57.5 µM
Outline: as §1

[1] = qHTS assay to identify inhibitors of the type 1 interferon - major histocompatibility complex class I in skeletal muscle: Counter screen cell viability and HiBit confirmation (AID 1347412); conditions: iHSKM muscle cells + IFN-b, HiBiT or CellTiter-Glo, 24 h; note: nearly all actives have a fitted effect of over 60% in size
Outline: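 HLA-B*08:01–HiBiT knock-in immortalized human myoblasts (C25cl48) stimulated with 4.0 ng/ml human IFN-beta and dosed with compound in a 12-point 1:3 titration (top final 46 uM). After 24 hrs at 37 C, HiBiT lytic luminescence or CellTiter Glo ATP read out.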
% is set by controls: 0 for no effect and ±100 for the full control effect; potency is the fitted concentration of half-maximal effect.

CC(=O)O[C@@](C)(C(=O)/C=C/C(C)(C)O)[C@H]1[C@H](O)C[C@@]2(C)[C@@H]3CC=C4[C@@H](C=C(O)C(=O)C4(C)C)[C@]3(C)C(=O)C[C@]12C
active: Potency (OV90) 4.47 µM | Potency (PA-1) 11.2 µM | Potency (Tov-21-G) 2.82 µM

O=C(/C=C/c1cccc(S(=O)(=O)Nc2ccccc2)c1)NO
active: Potency (OV90) 3.98 µM | Potency (PA-1) 1.26 µM | Potency (SKOV3) 11.2 µM | Potency (Tov112D) 3.98 µM | Potency ([1]; HiBiT) 3.13 µM
inactive: activity change, negative = inhibition ([1]; Viability, at 45.9 µM (top of the series)) -9.07%

COc1ccc(C2=N[C@@H](c3ccc(Cl)cc3)[C@@H](c3ccc(Cl)cc3)N2C(=O)N2CCNC(=O)C2)c(OC(C)C)c1
inactive: Potency (OV90) | Potency (SKOV3) | Potency (Tov112D)
active: Potency (PA-1) 14.1 µM

COc1cc2c(NC3CCN(CC4CCCCC4)CC3)nc(N3CCCN(C(C)C)CC3)nc2cc1OCCCN1CCCCC1
active: Potency (OV90) 3.16 µM | Potency (PA-1) 5.62 µM | Potency (SKOV3) 3.98 µM | Potency (Tov-21-G) 20 µM | Potency (Tov112D) 7.94 µM | Potency ([1]; Viability) 24.9 µM

CCOc1ccc(NC(=S)N2CCC(C(O)(c3ccccc3)c3ccccc3)CC2)cc1
inactive: Potency (OV90) | Potency (PA-1) | Potency (Tov-21-G) | Potency (Tov112D)

CCC(C)C(=O)OC1CC(O)C23C4OCC5(C(O)CC2C1(C)C(O)O4)C3C(=O)C(O)C1(C)C(O)(c2ccoc2)CC2OC251 (stereo not drawn)
active: Potency (OV90) 1.26 µM | Potency (PA-1) 3.16 µM | Potency (SKOV3) 3.16 µM | Potency (Tov112D) 3.55 µM

CC[C@H]1OC(=O)[C@](C)(F)C(=O)[C@H](C)[C@@H](O[C@@H]2O[C@H](C)C[C@H](N(C)C)[C@H]2O)[C@](C)(OC)C[C@@H](C)C(=O)[C@@H](C)[C@H]2N(CCCCn3cc(-c4cccc(N)c4)nn3)C(=O)O[C@]12C
inactive: Potency (OV90) | Potency (PA-1) | Potency (SKOV3) | Potency (Tov112D)

C=C1C(=O)O[C@H](CCC)[C@H]1C(=O)O
inactive: Potency (OV90) | Potency (PA-1) | Potency (Tov-21-G) | Potency (Tov112D)

CCC(O)(C(=O)OCc1ccccc1NC(=O)CCC(=O)O)C(C)O (stereo not drawn)
inactive: Potency (OV90) | Potency (PA-1) | Potency (Tov-21-G) | Potency (Tov112D)

CS(=O)(=O)c1ccc([C@H](CC2CCCC2)C(=O)Nc2nccs2)cc1
inactive: Potency (OV90) | Potency (PA-1) | Potency (Tov-21-G) | Potency (Tov112D)

C/C=C1\[C@H](O[C@@H]2O[C@H](CO)[C@@H](O)[C@H](O)[C@H]2O)OC=C2C(=O)OCCc3ccc(O)c(c3)Oc3ccc(cc3)CCOC(=O)C[C@H]21
inactive: Potency (OV90) | Potency (PA-1) | Potency (Tov-21-G) | Potency (Tov112D)

C/C(=C/CO)CC[C@@H]1[C@@](C)(O)CCC2C(C)(C)CCC[C@]21C (stereo partly drawn)
inactive: Potency (OV90) | Potency (PA-1) | Potency (Tov-21-G) | Potency (Tov112D)

C[C@@H]1O[C@@H](O[C@@H]2[C@@H](O)[C@H](O[C@H]3CC[C@@]4(C)C(CC[C@]5(C)C4CC=C4[C@@H]6CC(C)(C)CC[C@]6(C(=O)O[C@@H]6O[C@H](CO)[C@@H](O)[C@H](O)[C@H]6O)CC[C@]45C)C3(C)C)O[C@H](C(=O)O)[C@H]2O)[C@H](O)[C@H](O)[C@H]1O (stereo partly drawn)
inactive: activity change, negative = cytotoxicity (OV90) 3.49% [at 11.6 µM] | activity change, negative = cytotoxicity (PA-1) 2.04% [at 11.6 µM] | activity change, negative = cytotoxicity (Tov-21-G) 1.47% [at 11.6 µM] | activity change, negative = cytotoxicity (Tov112D) 5.96% [at 11.6 µM]

O=C(O)[C@@H]1C[C@H]2C[C@@H](CCc3nn[nH]n3)CC[C@H]2CN1
inactive: Potency (OV90) | Potency (PA-1) | Potency (Tov-21-G) | Potency (Tov112D)

CC1(C)C=CN2C(=O)C3=CCCN3C(=O)[C@@H]2C[C@@]12Nc1ccccc1C2=O
inactive: Potency (OV90) | Potency (PA-1) | Potency (Tov-21-G) | Potency (Tov112D)

CC1=CCC2C(C)(C)CCC[C@]2(C)[C@@]12CC[C@](C)(CC(=O)O)O2 (stereo partly drawn)
inactive: Potency (OV90) | Potency (PA-1) | Potency (Tov-21-G) | Potency (Tov112D)

CCOc1cc(CC(=O)NC(CC(C)C)c2ccccc2N2CCCCC2)ccc1C(=O)O (stereo not drawn)
inactive: Potency (OV90) | Potency (PA-1) | Potency (Tov-21-G) | Potency (Tov112D)

Cc1cc(C(=O)N2Cc3cnn(C)c3Nc3ccccc32)ccc1CNC(=O)N1CCC[C@H]1C(=S)N1CCCN(C)CC1
inactive: Potency (OV90) | Potency (PA-1) | Potency (Tov-21-G) | Potency (Tov112D)

C[C@@H]1O[C@@H](O[C@@H]2[C@@H](O)[C@H](O[C@H]3[C@H](O[C@H]4CC[C@@]5(C)C(CC[C@]6(C)C5CC=C5[C@@H]7CC(C)(C)CC[C@]7(C(=O)O[C@@H]7O[C@H](CO)[C@@H](O)[C@H](O)[C@H]7O[C@@H]7O[C@@H](C)[C@H](O[C@@H]8O[C@@H](C)[C@H](O)[C@@H](O)[C@H]8O)[C@@H](O)[C@H]7O)CC[C@]56C)[C@@]4(C)CO)O[C@H](C(=O)O)[C@@H](O)[C@@H]3O)O[C@H](CO)[C@H]2O)[C@H](O)[C@H](O)[C@H]1O (stereo partly drawn)
inactive: activity change, negative = cytotoxicity (OV90) 6.41% [at 6.55 µM] | activity change, negative = cytotoxicity (PA-1) 2.55% [at 6.55 µM] | activity change, negative = cytotoxicity (Tov-21-G) -1.58% [at 6.55 µM] | activity change, negative = cytotoxicity (Tov112D) 10.3% [at 6.55 µM]

CC(C)=CCC[C@](C)(O[C@@H]1O[C@H](CO[C@@H]2O[C@H](CO)[C@@H](O)[C@H](O)[C@H]2O)[C@@H](O)[C@H](O)[C@H]1O)C1CC[C@]2(C)[C@@H]1[C@H](O)CC1[C@@]3(C)CC[C@H](O[C@@H]4O[C@H](CO)[C@@H](O)[C@H](O)[C@H]4O[C@@H]4O[C@H](CO)[C@@H](O)[C@H](O)[C@H]4O)C(C)(C)[C@@H]3CC[C@]12C (stereo partly drawn)
inactive: activity change, negative = cytotoxicity (OV90) 2.46% [at 11.6 µM] | activity change, negative = cytotoxicity (PA-1) 0.278% [at 11.6 µM] | activity change, negative = cytotoxicity (Tov-21-G) 1.55% [at 11.6 µM] | activity change, negative = cytotoxicity (Tov112D) 0.741% [at 11.6 µM]
